Laboratory results published in PubChem BioAssay (Tox21).
The source made the active and inactive calls. Where a call stands in place of a potency, no number is given. Calls follow the shape of the full dose curve.

assay: G protein-coupled receptor (GPCR) small molecule agonists, calcium flux assay: HEK293 wild type cell line counter screen (AID 1920065); settings: HEK293 WT calcium flux, fluorescence, agonist mode; series mostly up to 57.6 µM
Source text: U.S. Tox21 Program National Center for Advancing Translational Sciences [NCATS] Division of Preclinical Innovation [DPI] U.S. Environmental Protection Agency [EPA] National Institutes of Environmental Health Sciences [NIEHS] National Toxicology Program [NTP] U.S. Food and Drug Administration [FDA] Assay overview: The increased intracellular calcium release that occurred upon G protein-coupled receptor (GPCR) activation led to the frequent use of calcium flux assays to detect GPCR activation. For the purpose of studying and screening compounds that may activate GPCR, receptor-overexpressing models were typically generated using Hek293 wild-type (WT) cells. In order to eliminate the compounds that may have induced calcium release for non-specific activation, a counter-assay utilizing calcium flux on Hek293 WT cells was performed. The data were formulated in order to serve as a control for any calcium flux detection utilizing Hek293 cells with either GPCR overexpression or gene modification. The procurement of Hek293 WT cells from ATCC. Fluorescence intensity can be utilized to determine the activation of the compound in a calcium flux assay. As a counter control, this cell line was utilized to screen the Tox21 10K compound library.
Assay Protocol Summary: Hek293 cells were dispensed at 1500cells/4uL/well in 1536-well black wall/clear bottom plates using a multidrop dispenser. After the assay plates were incubated at a 37 C/5% CO2 incubator for 18 hours, 4 uL of Calcium Dye Solution was added to each well. The plates were incubated at 37 C for 1 hour. For agonist mode, 23 nL of compounds dissolved in DMSO, positive control (ATP) or DMSO only was transferred to the assay plate by a pin tool station. The fluorescence intensity in the plates was measured using FDSS 7000EX kinetic plate reader with a filter set of Ex/Em=480/540 for 3 min at 1 sec intervals. Each test compound was measured at 15 concentrations and in triplicates.

| SMILES | Potency | activation |
| --- | --- | --- |
| CCOP(=S)(OCC)SC(CCl)N1C(=O)c2ccccc2C1=O (stereo not given) | inactive | – |
| CC(=O)[O-].CC(=O)[O-].O.O.O.[Pb+2] | inactive | – |
| COc1ccc(C(c2ccc(OC)cc2)C(Cl)(Cl)Cl)cc1 | inactive | – |
| Cc1ccccc1OP(=O)(Oc1ccccc1C)Oc1ccccc1C | inactive | – |
| CCc1cc2c(s1)-n1c(C)nnc1CN=C2c1ccccc1Cl | inactive | – |
| CC(Cc1ccc2c(c1)OCO2)NO (stereo not given) | inactive | – |
| Oc1cc(Cl)cc(Cl)c1 | inactive | – |
| CN(N=O)c1ccc([N+](=O)[O-])cc1 | inactive | – |
| O=[N+]([O-])c1cc(C(F)(F)F)c(Cl)c([N+](=O)[O-])c1Cl | inactive | – |
| CS(=O)(=O)c1ccc(C(=O)C2C(=O)CCCC2=O)c(Cl)c1COCC(F)(F)F | inactive | – |
| O=C(Nc1ccc(F)cc1F)c1cccnc1Oc1cccc(C(F)(F)F)c1 | inactive | – |
| COC(=O)c1cc(Oc2ccc(Cl)cc2Cl)ccc1[N+](=O)[O-] | inactive | – |
| Oc1cccc(Cl)c1 | inactive | – |
| CCCCC(CC)COC(=O)OOC(C)(C)C (stereo not given) | inactive | – |
| CCCCCOC(=O)c1ccccc1C(=O)OCCCCC | inactive | – |
| CC(C)N(C(=O)COc1nnc(C(F)(F)F)s1)c1ccc(F)cc1 | inactive | – |
| CC[C@@H](CO)NC(=O)[C@@H]1C=C2c3cccc4c3c(cn4C)C[C@H]2N(C)C1 | inactive | – |
| BrCC(Br)C1CCC(Br)C(Br)C1 (stereo not given) | inactive | – |
| Oc1ccc(C2(c3ccc(O)cc3)c3ccccc3-c3ccccc32)cc1 | inactive | – |
| c1ccc2c(c1)OCC(C1=NCCN1)O2 (stereo not given) | inactive | – |

| SMILES | Potency | activation |
| --- | --- | --- |
| CCC(CC)(CNC(=O)CCCO)c1cccc(OC)c1 | inactive | – |
| CCOP(=S)(OCC)SCCS(=O)(=O)CC | inactive | – |
| COP(=S)(OC)Oc1cc(Cl)c(I)cc1Cl | inactive | – |
| c1ccc(Nc2ccc(Nc3ccccc3)cc2)cc1 | inactive | – |
| Cc1ccc2nc3sc(=O)sc3nc2c1 | – | -0.174% [at 11.8 µM] (inactive) |
| CC1(c2ccc(Oc3ccccc3)cc2)OC(=O)N(Nc2ccccc2)C1=O (stereo not given) | inactive | – |
| COP(=S)(OC)Oc1cc(Cl)c(Br)cc1Cl | inactive | – |
| COc1cc(OC)c(OC)cc1C=O | inactive | – |
| O=[Se]=O | inactive | – |
| CON(C)C(=O)Nc1ccc(Br)c(Cl)c1 | inactive | – |
| C[C@@H](N)[C@@H](O)c1ccccc1 | inactive | – |
| Cc1ccc(OP(=O)(Oc2ccccc2)Oc2ccccc2)cc1 | inactive | – |
| NNC(N)=O | inactive | – |
| CN(C)CCc1c[nH]c2ccc(O)cc12 | inactive | – |
| Oc1c(I)cc(I)cc1I | inactive | – |
| CCCCCCCCCCCCCN1CC(C)OC(C)C1 (stereo not given) | inactive | – |
| CC(C)[C@H](C(=O)O[C@H](C#N)c1cccc(Oc2ccccc2)c1)c1ccc(Cl)cc1 | inactive | – |
| CCCCN(N=O)C(=N)N[N+](=O)[O-] | inactive | – |
| Cc1c(COC(=O)[C@@H]2[C@H](/C=C(\Cl)C(F)(F)F)C2(C)C)cccc1-c1ccccc1 | inactive | – |
| CNC(C)Cc1ccc2c(c1)OCO2 (stereo not given) | inactive | – |
